Source: PubChem BioAssay (National Center for Advancing Translational Sciences (NCATS))
S-ASM inh = inhibitors of human secretory acid sphingomyelinase; P17405; placental ASM, HMU-PC fluorogenic substrate, 60 min; Potency, µM (top dose mostly 57.5 µM), actives largely listed as inhibitors; 340,000 compounds, 0.006% hits; AID 504937
Target sequence (P17405 47-631 limits assumed): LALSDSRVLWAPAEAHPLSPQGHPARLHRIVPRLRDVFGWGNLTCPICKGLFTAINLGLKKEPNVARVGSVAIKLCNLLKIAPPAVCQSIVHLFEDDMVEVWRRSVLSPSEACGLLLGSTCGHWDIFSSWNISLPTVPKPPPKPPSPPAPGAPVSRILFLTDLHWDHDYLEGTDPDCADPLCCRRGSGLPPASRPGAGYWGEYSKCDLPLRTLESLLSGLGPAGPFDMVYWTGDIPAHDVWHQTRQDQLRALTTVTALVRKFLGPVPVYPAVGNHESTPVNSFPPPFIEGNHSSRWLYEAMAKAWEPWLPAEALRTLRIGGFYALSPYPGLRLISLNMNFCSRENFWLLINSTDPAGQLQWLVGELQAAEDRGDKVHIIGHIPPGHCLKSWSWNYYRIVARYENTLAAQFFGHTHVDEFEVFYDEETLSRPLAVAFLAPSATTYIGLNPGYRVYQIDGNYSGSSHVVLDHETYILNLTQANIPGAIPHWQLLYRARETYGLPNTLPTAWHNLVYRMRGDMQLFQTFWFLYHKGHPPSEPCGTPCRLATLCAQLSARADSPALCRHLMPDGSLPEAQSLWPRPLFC
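Fluorescence read-out (Ex 386 nm, Em 447 nm) after stopping the reaction at pH 10. Enzyme: ASM from human placenta; substrate HMU-PC0, 9 uM final; 60 min, 37 °C. Compound preincubation 10 min, ambient temperature.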
TDP1 cell CPT = growth inhibition of DT40 Tdp1-/-;hTDP1 cells with camptothecin (screen for TDP1 inhibitors) | chicken DT40 Tdp1-/-;hTDP1 cells + 20 nM CPT, ATP luminescence, 48 h | Potency, µM (doses to about 46.2 µM), actives largely listed as inhibitors | 420,000 compounds, 12% hits; also: nearly all actives have a fitted effect of over 55% in size
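Cell growth measured by CellTiter-Glo luminescence after a minimum 48 h, 37 C compound exposure with 20 nM CPT in Tdp1-knockout DT40 cells stably expressing hTDP1, seeded 400/well; qHTS titration format.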
TGFb SMAD3 inh = inhibitors of TGF-b signaling. HepG2 CAGA-GFP TGF-b/SMAD3 reporter, GFP fluorescence, 18 h; TGF-beta stimulated, 500 pg/mL final. Potency, µM (doses to about 46.1 µM), actives largely listed as inhibitors. 410,000 compounds, 1.2% hits; also: nearly all actives have a fitted effect of over 65% in size
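Inhibition of TGF-beta-driven CAGA-GFP reporter expression in HEPG2 cells is measured by cellular GFP fluorescence after 18 h stimulation with 500 pg/mL recombinant TGF-beta in 1% FBS medium at 37 degrees C.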
DT40 TDP1 no CPT = qHTS for Inhibitors of human tyrosyl-DNA phosphodiesterase 1 (TDP1): qHTS in cells in absence of CPT | Potency, µM (top dose mostly 46.2 µM), hits mostly inhibitors | DT40 Tdp1-/- hTDP1 cells, no CPT, ATP luminescence, 48 h | 420,000 compounds, 15% hits | AID 686978, 2013; also: nearly all actives have a fitted effect of over 55% in size
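Growth of hTDP1-complemented DT40 Tdp1-knockout cells is measured by ATP luminescence after at least 48 hr compound exposure at 37 °C, with DMSO substituting for the 20 nM CPT used in the parallel screen.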
IL-1B inflam inh = blocks inflammasome-driven IL-1 beta release. 360,000 compounds, 4.7% hits. activity change, % at 57.5 µM. THP-1 LPS/ATP IL-1B secretion, AlphaLISA, 16 h; hits give low values; in the data active = activity change below about -50%; inconclusive = mostly about -30% to -49%
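THP-1 cells pretreated 1 hr with compounds (up to 57.5 uM final), then stimulated with LPS (250 ng/mL final) plus ATP (1.25 mM final); secreted IL-1B measured by AlphaLISA after 16 hr, decreased signal indicating inhibition.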
HepG2 viability = counter-screen for TGF-b inhibitors: cytotoxicity in HepG2 cells; HepG2 CAGA-GFP viability, ATP luminescence, 18 h; Potency, µM (series often up to 46.1 µM), usual class: cytotoxic; 410,000 compounds, 0.76% hits
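HepG2 CAGA-GFP cells (1000/well, DMEM with 1% FBS) received compound, then TGF-beta at 500 pg/mL final, and were incubated 18 hours at 37 degrees C. Viability was read by CellTiter-Glo luminescence. Media-only wells were set as complete cell-killing and DMSO as no toxicity.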
Large screens that a line does not name were inactive. Most compounds without a hit are left out; they make up all but 19% or so of the library. Unless noted, calls follow the shape of the dose curve; as a rule, active = well fitted curve in the direction sought with a large enough effect; inconclusive = small, poorly fitted or top-dose-only effect, or another doubt; inactive = no such curve, though single readings can be large; an effect the other way counts as inactive or inconclusive.

O=C(O)c1ccc(NC2=C/C(=N/S(=O)(=O)c3cccs3)c3ccccc3C2=O)cc1	TDP1 cell CPT 9.2µM, TGFb SMAD3 inh 14µM, DT40 TDP1 no CPT 6.5µM, IL-1B inflam inh -94 (no result: S-ASM inh)
Cc1c(C(=O)OC(C)C)sc(N)c1C(=O)OC(C)C	DT40 TDP1 no CPT inconclusive, IL-1B inflam inh -61
N=c1c(C(=O)NCc2ccco2)cc2c(=O)n3ccccc3nc2n1Cc1ccccc1	TDP1 cell CPT inconclusive, DT40 TDP1 no CPT inconclusive
O=S(=O)(N=S(N1CCCCC1)N1CCCCC1)c1ccccc1	TDP1 cell CPT 9.2µM, DT40 TDP1 no CPT inconclusive
Cc1cccc(C)c1NC(=O)CN(C)C(=O)c1cccc(S(=O)(=O)N2CCN(c3ccc(F)cc3)CC2)c1	TDP1 cell CPT 12µM, DT40 TDP1 no CPT 7.3µM
COCC1CCN(C(=O)c2cc(COc3ccc4ncccc4c3)on2)CC1	TDP1 cell CPT 3.7µM, DT40 TDP1 no CPT 8.2µM
O=C(c1cccs1)N1C[C@@H](n2cc(-c3ccc(F)cc3)nn2)[C@H](O)C[C@@H]1c1ccccc1	TDP1 cell CPT 15µM, DT40 TDP1 no CPT 21µM (no result: S-ASM inh)
NC(=O)C1=C[C@H](c2ccc(C(F)(F)F)cc2)C[C@H](OCc2ccc(CO)cc2)O1	DT40 TDP1 no CPT inconclusive
COc1cccc(CNCc2ccccn2)c1OC	DT40 TDP1 no CPT 18µM
O=C(C[C@H]1C/C=C\C[C@@H](Cc2ccc(F)cc2)C(=O)O[C@@H](c2ccccc2)CNC1=O)N[C@@H](CO)Cc1ccccc1	none
COc1cccc(-c2cc3nc(NCc4ccc(C)cc4C)n(C)c(=O)c3s2)c1	TDP1 cell CPT inconclusive, DT40 TDP1 no CPT inconclusive (no result: S-ASM inh)
COc1ccc2c(c1)O[C@@H]1c3ccc(OC)cc3OCC21 (stereo partly specified)	none (no result: S-ASM inh, TGFb SMAD3 inh, IL-1B inflam inh, HepG2 viability)
CCOc1cc(/C=C2/SC(=S)N(Cc3ccccc3)C2=O)ccc1O	TDP1 cell CPT inconclusive, DT40 TDP1 no CPT inconclusive
O=C(C[C@H]1C/C=C\CC[C@@H](Cc2ccc(F)cc2)C(=O)O[C@H](c2ccccc2)CNC1=O)N[C@H](CO)Cc1ccccc1	TDP1 cell CPT 18.4µM, DT40 TDP1 no CPT 14.6µM
Cc1cc(C(=O)CCC(=O)N2CCN(S(=O)(=O)c3ccccc3)CC2)c(C)s1	TDP1 cell CPT inconclusive, DT40 TDP1 no CPT inconclusive
COCc1ccc(C(=O)N2CCCC(CCC(=O)NCc3ccccc3F)C2)o1 (stereo unspecified)	TDP1 cell CPT 3.7µM, DT40 TDP1 no CPT 2.9µM
CCc1nn(C(C)C(=O)NCCN2CCN(c3cccc(C)c3C)CC2)c(=O)c2cc3occc3n12 (stereo unspecified)	TDP1 cell CPT inconclusive, TGFb SMAD3 inh inconclusive, DT40 TDP1 no CPT 16.4µM, IL-1B inflam inh inconclusive
CC(/C=N/NC(=O)c1cc(-c2cccnc2)nc2c1c(C)nn2-c1ccccc1)=C\c1ccccc1	TDP1 cell CPT 18.4µM, DT40 TDP1 no CPT 13µM
O=C(Nc1ccccc1C(=O)N1CCCCC1)c1nsc2ccccc12	TDP1 cell CPT inconclusive, TGFb SMAD3 inh inconclusive, DT40 TDP1 no CPT inconclusive (no result: S-ASM inh, IL-1B inflam inh)
COc1ccccc1CNc1ccc(-c2nc(-c3cccc(C)c3)no2)cc1[N+](=O)[O-]	none (no result: S-ASM inh, IL-1B inflam inh)
CCOC(=O)c1sc(NC(=O)C2CCCCC2)nc1C	DT40 TDP1 no CPT inconclusive, IL-1B inflam inh inconclusive
CC(=O)OCc1c(C)cc(C)c(/C=C(/C#N)C(N)=O)c1C	DT40 TDP1 no CPT inconclusive
COC(=O)c1ccc(/C=C2/SC(=S)N(CCCC(=O)Nc3ccc(O)cc3)C2=O)cc1	TDP1 cell CPT inconclusive, DT40 TDP1 no CPT 13µM, IL-1B inflam inh inconclusive
Cc1ccc(Nc2cc(C)c(C#N)c3nc4ccccc4n23)cc1Cl	TDP1 cell CPT inconclusive, DT40 TDP1 no CPT inconclusive (no result: S-ASM inh, IL-1B inflam inh)
CSc1ccc(/C=C/C(=O)N2CCN(c3ccccn3)CC2)cc1	none
COc1ccc(NC(C)=O)cc1NC(=O)C1CCN(C(=O)Nc2ccccc2)CC1	none
Cc1ccc(Cl)cc1N1CCN(C(=O)CN2C(=O)COc3ccc(S(=O)(=O)N4CCCCCC4)cc32)CC1	none (no result: S-ASM inh, TDP1 cell CPT, DT40 TDP1 no CPT, IL-1B inflam inh)
O=C(Nc1nccs1)C1CCCN1/C=C/C(=O)C(F)(F)F (stereo unspecified)	none
Cc1ccc(CN2CCCn3nc(C(=O)NC(C)C)cc3C2=O)cc1	none (no result: S-ASM inh, IL-1B inflam inh)
C/C=C(/C)C(=O)OC1c2c(ccc3ccc(=O)oc23)OC(C)(C)C1OC(=O)/C(C)=C\C (stereo unspecified)	TDP1 cell CPT inconclusive, TGFb SMAD3 inh 11µM, DT40 TDP1 no CPT inconclusive
CN(Cc1ccccc1F)C(=O)c1cccc(NC(=O)CC2SC(N3CCCCC3)=NC2=O)c1 (stereo unspecified)	TDP1 cell CPT 18.4µM, DT40 TDP1 no CPT 23.1µM
O[C@@H]1CN(Cc2cccs2)[C@@H](c2ccc(Cl)cc2)C[C@H]1n1cc(-c2ccc(F)cc2)nn1	TDP1 cell CPT inconclusive, TGFb SMAD3 inh inconclusive, DT40 TDP1 no CPT 23µM (no result: S-ASM inh)
CCN(CC)CCN(Cc1cc2ccc(C)c(C)c2[nH]c1=O)C(=S)NCc1ccco1	TDP1 cell CPT inconclusive, DT40 TDP1 no CPT inconclusive (no result: IL-1B inflam inh)
COc1ccccc1-c1nc(C(=O)NCC2CCCO2)cc2c1[nH]c1ccccc12 (stereo unspecified)	TDP1 cell CPT 21µM, DT40 TDP1 no CPT 15µM
CCOC(=O)c1c(C)nc2sc(C(=O)Nc3ccccc3)c(N)c2c1-c1ccc(OC)cc1	TDP1 cell CPT inconclusive, DT40 TDP1 no CPT 15µM
Cc1cc(NC(=O)/C(C#N)=C/c2ccc(-c3ccc(SC(F)F)cc3)o2)n(-c2ccccc2)n1	TDP1 cell CPT inconclusive, DT40 TDP1 no CPT 18µM
O=C(c1ccc(Cn2cc(Br)cn2)cc1)N1CCN(c2ccccc2)CC1	TDP1 cell CPT 15µM, TGFb SMAD3 inh inconclusive, DT40 TDP1 no CPT 16µM
O=C(NCCCn1ccnc1)C1CCN(S(=O)(=O)c2ccc(F)cc2)CC1	none
